PubChem BioAssay
For some of these results: Potency and affinity values are given separately. The source made the active and inactive calls.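 How the source made its calls, unless noted: active means fluorescence ratio normalized to control raised more than 50% in primary screen plus both repeat runs; inactive means the rest.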

What was measured:
[1] = system: TRPC4 beta (transient receptor potential cation channel C4), mouse; assay: TRPC4 cation channel opening, retest – cell-based, Fluo4 calcium, HEK293 TRPC4beta/mu-opioid, duplicates, 10 µM, confirmation (AID 2426); settings: Fluo4 calcium fluorescence, at 10 µM; hits give high values;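 on activation: percent rise of integrated ratio over buffer wells lacking compound which define 0%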
[2] = system: transient receptor potential cation channel C4 beta (TRPC4), mouse; assay: TRPC4 cation channel opening, second retest – cell-based, second round, Fluo4, HEK293 TRPC4beta/mu-opioid, 1 µM, confirmation (AID 2461;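 active means primary screen active and over 50% activation in each of two duplicate runs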); settings: Fluo4 calcium fluorescence, at 1 µM; hits give high values
[3] = system: TRPC4 (transient receptor potential cation channel C4 beta), mouse; assay: potentiation of DAMGO EC20 TRPC4 response – cell-based, second round, Fluo-4, HEK293 TRPC4beta/mu-opioid, 1 µM, confirmation (AID 2554;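 active means primary screen hit whose fluorescence ratio, in both repeats, exceeds the weak agonist control mean by 3 SD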); settings: DAMGO EC20, Fluo-4 calcium flux, at 1 µM; hits give high values
[4] = system: TRPC4 beta (transient receptor potential cation channel C4), mouse; assay: potentiation of DAMGO EC20 TRPC4 response – cell-based, Fluo-4, HEK293 TRPC4beta/mu-opioid, confirmation (AID 2555;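 active means primary screen hit whose calcium fluorescence ratio, in both repeats, exceeds the weak agonist control mean by 3 SD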); settings: DAMGO EC20, Fluo-4 calcium flux, at 10 µM; hits give high values
[5] = biological target: Short transient receptor potential channel 4 (Mus musculus) (UniProt Q9QUQ5); assay: blockers of DAMGO-evoked TRPC4 calcium flux – cell-based, Fluo4, HEK293 TRPC4beta/mu-opioid, confirmation (AID 2636;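 active means calcium signal cut by more than 3 SD below the full-agonist control yet still positive, in both repeats and the earlier primary screen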); settings: at 10 µM; hits give high values
Chain of Short transient receptor potential channel 4 (Mus musculus) (Q9QUQ5 whole entry, looked up): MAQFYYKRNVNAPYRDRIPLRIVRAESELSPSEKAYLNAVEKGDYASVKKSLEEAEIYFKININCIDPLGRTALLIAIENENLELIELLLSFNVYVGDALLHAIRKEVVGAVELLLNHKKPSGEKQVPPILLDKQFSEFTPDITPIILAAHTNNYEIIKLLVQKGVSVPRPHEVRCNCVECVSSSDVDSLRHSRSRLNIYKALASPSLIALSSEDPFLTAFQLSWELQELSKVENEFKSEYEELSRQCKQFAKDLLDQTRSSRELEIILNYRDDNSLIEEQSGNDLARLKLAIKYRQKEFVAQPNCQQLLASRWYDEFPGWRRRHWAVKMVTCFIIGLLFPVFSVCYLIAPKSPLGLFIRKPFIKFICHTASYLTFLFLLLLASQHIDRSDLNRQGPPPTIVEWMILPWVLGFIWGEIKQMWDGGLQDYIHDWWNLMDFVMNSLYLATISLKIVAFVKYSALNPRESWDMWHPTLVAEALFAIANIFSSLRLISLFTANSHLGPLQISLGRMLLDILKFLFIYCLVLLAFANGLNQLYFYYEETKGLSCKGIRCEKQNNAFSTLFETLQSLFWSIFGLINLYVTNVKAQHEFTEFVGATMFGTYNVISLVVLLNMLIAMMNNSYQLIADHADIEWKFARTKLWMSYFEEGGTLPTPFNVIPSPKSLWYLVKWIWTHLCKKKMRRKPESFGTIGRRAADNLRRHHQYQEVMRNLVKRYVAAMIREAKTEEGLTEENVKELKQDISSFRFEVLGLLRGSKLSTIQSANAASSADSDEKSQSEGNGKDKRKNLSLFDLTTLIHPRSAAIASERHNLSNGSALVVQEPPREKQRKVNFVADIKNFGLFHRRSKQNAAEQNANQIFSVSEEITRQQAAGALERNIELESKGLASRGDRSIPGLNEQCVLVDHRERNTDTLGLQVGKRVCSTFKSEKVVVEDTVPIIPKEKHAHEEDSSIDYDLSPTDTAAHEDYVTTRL

[6] = biological target: Short transient receptor potential channel 4 (Mus musculus) (UniProt Q9QUQ5); assay: blockers of DAMGO-evoked TRPC4 calcium flux – cell-based, second round, Fluo4, HEK293 TRPC4beta/mu-opioid, 1 µM, confirmation (AID 2637;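 active means calcium signal ratio cut to more than 3 SD under the fully stimulated control mean yet still positive, in both repeats and the primary screen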;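 on inhibition: percent of integrated ratio relative to wells lacking test compound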); settings: at 1 µM; hits give high values
[7] = biological target: Short transient receptor potential channel 4 (Mus musculus) (UniProt Q9QUQ5); assay: potentiation of DAMGO-evoked TRPC4 calcium signal – cell-based, HEK293 TRPC4/mu-opioid, Fluo-4 calcium, EC20 DAMGO, dose response (AID 434941;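 active means earlier screen potentiator hit that boosts the TRPC4 ion channel at some dose, with a dose response; inactive means no potentiation, no dose response, or not a prior hit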;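 further: calcium entry triggered by an EC20 dose of DAMGO at the co-expressed mu-opioid receptor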)
[8] = biological target: Short transient receptor potential channel 6 (Mus musculus) (UniProt Q61143); assay: TRPC6 blockade by TRPC4 inhibitor hits – cell-based, HEK293, membrane potential dye, duplicate, selectivity assay for TRPC4 inhibitor project, confirmation (AID 434948;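 active means active in primary screen and both duplicates, each dropping signal beyond three positive-control SD with fluorescence still positive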); settings: HEK293 TRPC6, membrane potential dye fluorescence, at 10 µM, stimulated with maximal-effect acetylcholine; hits give high values
Chain of Short transient receptor potential channel 6 (Mus musculus) (Q61143 whole entry, looked up): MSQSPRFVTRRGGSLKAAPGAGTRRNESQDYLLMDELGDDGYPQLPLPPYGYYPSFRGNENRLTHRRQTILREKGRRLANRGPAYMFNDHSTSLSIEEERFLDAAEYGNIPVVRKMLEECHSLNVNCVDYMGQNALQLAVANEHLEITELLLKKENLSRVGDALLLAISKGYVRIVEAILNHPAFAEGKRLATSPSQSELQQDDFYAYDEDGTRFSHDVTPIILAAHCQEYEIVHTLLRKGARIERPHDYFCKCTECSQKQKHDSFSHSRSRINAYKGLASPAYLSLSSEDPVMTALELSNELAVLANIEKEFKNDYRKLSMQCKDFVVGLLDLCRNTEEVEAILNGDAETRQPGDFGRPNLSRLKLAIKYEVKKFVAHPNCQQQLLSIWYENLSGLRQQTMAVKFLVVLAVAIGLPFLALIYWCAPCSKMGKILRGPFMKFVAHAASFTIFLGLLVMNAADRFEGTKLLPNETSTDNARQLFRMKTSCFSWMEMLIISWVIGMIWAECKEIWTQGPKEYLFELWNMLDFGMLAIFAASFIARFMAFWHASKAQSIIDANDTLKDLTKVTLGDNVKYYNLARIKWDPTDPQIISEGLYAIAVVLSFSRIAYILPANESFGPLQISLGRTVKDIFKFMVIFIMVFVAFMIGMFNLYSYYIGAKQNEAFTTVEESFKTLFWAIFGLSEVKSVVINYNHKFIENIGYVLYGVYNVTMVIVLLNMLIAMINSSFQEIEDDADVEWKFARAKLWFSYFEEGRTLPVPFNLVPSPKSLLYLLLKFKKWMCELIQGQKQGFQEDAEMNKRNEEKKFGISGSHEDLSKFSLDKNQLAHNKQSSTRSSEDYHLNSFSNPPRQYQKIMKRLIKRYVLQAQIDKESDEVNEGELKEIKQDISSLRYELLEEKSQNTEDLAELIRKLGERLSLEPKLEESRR

[9] = biological target: Short transient receptor potential channel 6 (Mus musculus) (UniProt Q61143); assay: TRPC6 opening by TRPC4 activator hits – cell-based, HEK293, membrane potential dye, duplicate, selectivity assay for TRPC4 activator project, confirmation (AID 434950;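 active means membrane potential signal rise above negative control mean plus 3 SD in both duplicates, also active in the earlier TRPC4 screen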;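 on activation: 0% = buffer only wells and 100% = acetylcholine maximal-effect wells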); settings: HEK293 TRPC6, membrane potential fluorescence, at 10 µM; activation: hits give high values; outcome: activation
[10] = biological target: Short transient receptor potential channel 6 (Mus musculus) (UniProt Q61143); assay: positive modulators of mouse TRPC6 channel – HEK293 cells, membrane potential dye, duplicate, selectivity assay for TRPC4 potentiator project, confirmation (AID 434952;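 active means compound raising the membrane signal above positive-control mean plus 3 SD in both repeats, and a primary screen hit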); settings: HEK293 TRPC6, membrane potential dye fluorescence, at 10 µM, maximal acetylcholine added after compound; hits give high values
[11] = biological target: Short transient receptor potential channel 4 (Mus musculus) (UniProt Q9QUQ5); assay: calcium flux activators in TRPC4/5HT1a cells, counter-screen for TRPC4 activator project, cell-based, second counter screen, HEK293 TRPC4/5HT1a, Fluo-4 (AID 434977;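 active means calcium signal rise above buffer-control mean plus 5 SD in both duplicates, and also a hit in the primary screen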;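 on activation: plate controls were assay buffer for no effect and maximal serotonin response for full effect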); settings: Fluo-4 calcium flux, at 10 µM; hits give high values
[12] = serotonin-gated TRPC4 signal block – cell-based, second counter screen, HEK293 TRPC4/5HT1a, Fluo-4, counter-screen for TRPC4 inhibitor project, confirmation (AID 434978;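 active means primary screen active whose calcium signal fell more than 3 SD beyond the full-serotonin control mean in both duplicate plates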;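 on outcome: serotonin given first at submaximal then at maximal dose after compound preincubation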); settings: Fluo-4 calcium flux, at 10 µM, serotonin added to trigger calcium flux; hits give high values
[13] = system: TRPC4 (mouse), co-expressed with 5HT1a in HEK293; assay: enhancement of serotonin-evoked TRPC4 response – cell-based, second counter screen, HEK293 TRPC4/5HT1a, Fluo-4, counter-screen for TRPC4 potentiator project, confirmation (AID 434979;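 active means signal rise over 3 SD above mean of control wells given weak agonist, in both repeats and first screen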); settings: Fluo-4 calcium flux, at 10 µM, serotonin added at its EC20 dose; hits give high values
[14] = nonspecific calcium rise without TRPC4 – cell-based, HEK293 mu-opioid receptor line, counter-screen for TRPC4 activator project, confirmation (AID 449723;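 active means hit in primary screen, with calcium signal over 5 SD above buffer well mean in both duplicates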;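 further: counter screen cells carry the mu-opioid receptor alone and lack TRPC4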); settings: HEK293 mu-opioid cells, Fluo-4 calcium fluorescence, at 10 µM; hits give high values
[15] = nonspecific potentiation of DAMGO calcium response – cell-based, HEK293 mu-opioid receptor line, counter-screen for TRPC4 allosteric potentiator project, confirmation (AID 449724;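 active means calcium signal rise more than 3 SD above the low-dose agonist control mean, in both duplicate plates and the primary screen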); settings: HEK293 mu-opioid receptor cells, Fluo-4 calcium flux, at 10 µM, compound added before EC20 DAMGO stimulus; hits give high values
[16] = nonspecific flux increase, KCNQ1-free cells – parental CHO cells, counter-screen for KCNQ1 potentiator project (AID 493006;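 active means duplicate-averaged activation above buffer control mean plus 5 SD of those controls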); settings: parental CHO-K1 cells, FluxOR thallium flux, at 10 µM; hits give high values
[17] = biological target: Potassium voltage-gated channel subfamily KQT member 1 (Homo sapiens) (UniProt P51787); assay: enhancement of KCNQ1 channel thallium flux – FluxOR thallium flux, CHO cells, duplicates, confirmation (AID 493007;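 active means potentiation averaged over duplicate wells exceeding buffer-only control mean by more than 3 SD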;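 further: cells depolarized by a potassium plus thallium sulfate stimulus after compound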); settings: KCNQ1 cell line, FluxOR thallium flux fluorescence, at 10 µM; hits give high values, % of reference activator effect, buffer zero
Chain of Potassium voltage-gated channel subfamily KQT member 1 (Homo sapiens) (P51787 whole entry, looked up): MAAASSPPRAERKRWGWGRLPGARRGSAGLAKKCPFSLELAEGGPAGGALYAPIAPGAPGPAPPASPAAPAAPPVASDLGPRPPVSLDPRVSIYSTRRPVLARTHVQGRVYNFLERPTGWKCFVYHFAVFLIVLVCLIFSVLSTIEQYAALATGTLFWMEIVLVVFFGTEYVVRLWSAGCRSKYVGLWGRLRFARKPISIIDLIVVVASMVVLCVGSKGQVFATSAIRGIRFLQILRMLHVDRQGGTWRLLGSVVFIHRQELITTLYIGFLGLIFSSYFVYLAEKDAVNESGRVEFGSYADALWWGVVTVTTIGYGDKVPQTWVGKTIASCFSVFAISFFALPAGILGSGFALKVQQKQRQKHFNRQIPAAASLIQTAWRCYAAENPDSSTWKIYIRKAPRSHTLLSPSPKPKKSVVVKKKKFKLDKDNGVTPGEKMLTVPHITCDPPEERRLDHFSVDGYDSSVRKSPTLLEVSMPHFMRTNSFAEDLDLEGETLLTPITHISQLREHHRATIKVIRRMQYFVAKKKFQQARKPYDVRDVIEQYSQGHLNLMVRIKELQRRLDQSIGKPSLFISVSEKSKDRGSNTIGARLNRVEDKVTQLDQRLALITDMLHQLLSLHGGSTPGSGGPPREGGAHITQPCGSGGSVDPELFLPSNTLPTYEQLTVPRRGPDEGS

[18] = biological target: Potassium voltage-gated channel subfamily KQT member 2 (Rattus norvegicus) (UniProt O88943); assay: KCNQ2 thallium flux enhancement – KCNQ2-CHO-K1 cells, selectivity assay for KCNQ1 potentiator project (AID 493009;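 active means mean duplicate potentiation above the buffer control mean plus 5 SD of buffer wells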;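 further: assay conditions were tuned for KCNQ1 rather than KCNQ2 modulators; signal is max minus min fluorescence divided by baseline after thallium stimulus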); settings: FluxOR thallium flux fluorescence, at 10 µM; hits give high values, scaled: buffer 0, activator control 100
Chain of Potassium voltage-gated channel subfamily KQT member 2 (Rattus norvegicus) (O88943 whole entry, looked up): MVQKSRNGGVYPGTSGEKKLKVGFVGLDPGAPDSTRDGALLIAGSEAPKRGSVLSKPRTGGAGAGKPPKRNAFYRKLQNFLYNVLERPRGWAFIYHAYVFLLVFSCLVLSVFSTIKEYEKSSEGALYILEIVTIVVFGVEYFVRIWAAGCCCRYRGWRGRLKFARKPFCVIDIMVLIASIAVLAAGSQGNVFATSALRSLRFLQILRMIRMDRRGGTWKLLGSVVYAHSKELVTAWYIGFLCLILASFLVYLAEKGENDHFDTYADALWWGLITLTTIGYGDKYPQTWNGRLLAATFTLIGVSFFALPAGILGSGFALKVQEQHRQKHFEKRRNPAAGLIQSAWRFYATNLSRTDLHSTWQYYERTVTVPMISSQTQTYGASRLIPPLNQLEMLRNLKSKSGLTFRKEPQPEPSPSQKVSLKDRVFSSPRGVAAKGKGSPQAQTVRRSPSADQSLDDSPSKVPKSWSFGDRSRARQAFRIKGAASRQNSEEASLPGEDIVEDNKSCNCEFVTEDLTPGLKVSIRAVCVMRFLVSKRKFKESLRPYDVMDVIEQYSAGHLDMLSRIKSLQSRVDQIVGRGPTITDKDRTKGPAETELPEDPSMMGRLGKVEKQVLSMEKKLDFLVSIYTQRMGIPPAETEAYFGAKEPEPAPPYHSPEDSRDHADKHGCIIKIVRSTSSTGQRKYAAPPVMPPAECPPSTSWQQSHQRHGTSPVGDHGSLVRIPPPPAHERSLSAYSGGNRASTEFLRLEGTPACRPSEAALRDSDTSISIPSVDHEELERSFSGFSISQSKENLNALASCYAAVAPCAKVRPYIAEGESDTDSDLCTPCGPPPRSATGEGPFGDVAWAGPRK

[19] = biological target: Potassium voltage-gated channel subfamily KQT member 1 (Homo sapiens) (UniProt P51787); assay: KCNQ1 activators by electrophysiology – IonWorks patch clamp, KCNQ1-CHO cells, orthogonal assay for KCNQ1 potentiator project, confirmation (AID 493184;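 active means current rise at least 3 SD above the untreated control mean in each of two repeat wells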); settings: automated patch clamp current, at 10 µM; hits give high values

Structure (SMILES): CN(C)C(CNC(=O)C1CCN(S(=O)(=O)c2cccc(C(F)(F)F)c2)CC1)c1ccccc1 (centres undefined)
- outcome [1]: inactive
- outcome [2]: inactive
- outcome [3]: inactive
- outcome [4]: inactive
- outcome [5]: inactive
- inhibition [6]: 85% (active)
- outcome [7]: inactive
- outcome [8]: inactive
- outcome [9]: inactive
- outcome [10]: inactive
- outcome [11]: inactive
- outcome [12]: inactive
- outcome [13]: inactive
- outcome [14]: inactive
- outcome [15]: inactive

Structure (SMILES): Cc1cc(NCc2ccccc2)nc2ccccc12
- activation [1]: 95% (active)
- outcome [2]: inactive
- outcome [3]: inactive
- outcome [4]: inactive
- outcome [5]: inactive
- outcome [6]: inactive
- outcome [7]: inactive
- inhibition [8]: 53.5% (active)
- outcome [9]: inactive
- outcome [10]: inactive
- activation [11]: 5.93% (active)
- inhibition [12]: 26.2% (active)
- outcome [13]: inactive
- outcome [14]: inactive
- outcome [15]: inactive
- outcome [16]: inactive
- outcome [17]: inactive
- outcome [18]: inactive
- outcome [19]: inactive

Structure (SMILES): COc1ccc(/C=C/C(=O)Nc2ccccc2C(=O)NCC(c2ccc(OC)cc2)N(C)C)cc1 (centres undefined)
- outcome [1]: inactive
- outcome [2]: inactive
- outcome [3]: inactive
- outcome [4]: inactive
- inhibition [5]: 101% (active)
- inhibition [6]: 81% (active)
- outcome [7]: inactive
- outcome [8]: inactive
- outcome [9]: inactive
- outcome [10]: inactive
- outcome [11]: inactive
- outcome [12]: inactive
- outcome [13]: inactive
- outcome [14]: inactive
- outcome [15]: inactive

Structure (SMILES): Cc1ccc(COn2c(-c3ccc(Cl)cc3Cl)nc3ncccc32)cc1
- outcome [1]: inactive
- outcome [2]: inactive
- outcome [3]: inactive
- outcome [4]: inactive
- outcome [5]: inactive
- outcome [6]: inactive
- outcome [7]: inactive
- outcome [8]: inactive
- activation [9]: 46% (active)
- outcome [10]: inactive
- outcome [11]: inactive
- outcome [12]: inactive
- outcome [13]: inactive
- outcome [14]: inactive
- outcome [15]: inactive

Structure (SMILES): O=C(NCc1ccccc1)C1=C[C@H](c2ccc3c(c2)OCO3)C[C@H](OCc2ccc(CO)cc2)O1
- activation [1]: 142% (active)
- outcome [2]: inactive
- outcome [3]: inactive
- outcome [4]: inactive
- outcome [5]: inactive
- outcome [6]: inactive
- outcome [7]: inactive
- outcome [8]: inactive
- outcome [9]: inactive
- outcome [10]: inactive
- activation [11]: 115% (active)
- inhibition [12]: 18.1% (active)
- outcome [13]: inactive
- outcome [14]: inactive
- outcome [15]: inactive

Structure (SMILES): CCOC(=O)C1(CC2CC2)CCN(Cc2ccc(O)c(Cl)c2)CC1
- outcome [1]: inactive
- outcome [2]: inactive
- outcome [3]: inactive
- outcome [4]: inactive
- inhibition [5]: 97% (active)
- inhibition [6]: 63% (active)
- outcome [7]: inactive
- outcome [8]: inactive
- activation [9]: 82% (active)
- outcome [10]: inactive
- outcome [11]: inactive
- outcome [12]: inactive
- outcome [13]: inactive
- outcome [14]: inactive
- outcome [15]: inactive

Structure (SMILES): CCOC(=O)C1(CC2CC2)CCN(Cc2cn[nH]c2-c2ccccc2)CC1
- outcome [1]: inactive
- outcome [2]: inactive
- outcome [3]: inactive
- outcome [4]: inactive
- inhibition [5]: 97% (active)
- inhibition [6]: 47% (active)
- outcome [7]: inactive
- outcome [8]: inactive
- activation [9]: 91% (active)
- outcome [10]: inactive
- outcome [11]: inactive
- inhibition [12]: 35.9% (active)
- outcome [13]: inactive
- outcome [14]: inactive
- outcome [15]: inactive
